Compound activity as filed in PubChem.
The list is not random: actives were taken first. Their share in the collection is about 7%.
rCAG binder – r(CAG) repeat RNA binding. inhibition, % at 3 µM. AID 651821. hit rate 1.3% among 370,000. TO-PRO-1 dye displacement fluorescence;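 active = inhibition above the plate cutoff, the mean of all test compounds on that plate plus 3 SD, cut at about 35% in these data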;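 note: higher means more dye released from RNA so lower well fluorescence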
ADAM10 inh – inhibits human ADAM10; AID 720582; hit rate 0.62% among 370,000; inhibition, % at 7 µM; recombinant ADAM10, EDANS/DABCYL FRET peptide cleavage, 3 h;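 active = inhibition above a per-campaign cutoff equal to the mean of compounds falling between control-based bounds plus 3 SD, cut at about 20% in these data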
NR3A LBD binder – modulates the human NR3A ligand-binding domain; NR3A LBD differential scanning fluorimetry, Tm shift; 0% = protein alone, 100% = glycine-bound protein; Tm shift relative to glycine control, % at 25 µM; hit rate 2.5% among 340,000; AID 1259313;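 active = melting temperature shift of at least 10% of the positive control shift, at one fixed dose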
ADAM17 inh – ADAM17 inhibition, QFRET primary screen | recombinant ADAM17, EDANS/DABCYL FRET peptide cleavage | inhibition, % at 6.95 µM | hit rate 0.83% among 370,000 | AID 720648 | P78536;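 active = inhibition above the mean of compounds lying between control limits plus 3 SD, set per campaign, cut at about 8.5% in these data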
Target sequence (P78536 215-824 limits assumed): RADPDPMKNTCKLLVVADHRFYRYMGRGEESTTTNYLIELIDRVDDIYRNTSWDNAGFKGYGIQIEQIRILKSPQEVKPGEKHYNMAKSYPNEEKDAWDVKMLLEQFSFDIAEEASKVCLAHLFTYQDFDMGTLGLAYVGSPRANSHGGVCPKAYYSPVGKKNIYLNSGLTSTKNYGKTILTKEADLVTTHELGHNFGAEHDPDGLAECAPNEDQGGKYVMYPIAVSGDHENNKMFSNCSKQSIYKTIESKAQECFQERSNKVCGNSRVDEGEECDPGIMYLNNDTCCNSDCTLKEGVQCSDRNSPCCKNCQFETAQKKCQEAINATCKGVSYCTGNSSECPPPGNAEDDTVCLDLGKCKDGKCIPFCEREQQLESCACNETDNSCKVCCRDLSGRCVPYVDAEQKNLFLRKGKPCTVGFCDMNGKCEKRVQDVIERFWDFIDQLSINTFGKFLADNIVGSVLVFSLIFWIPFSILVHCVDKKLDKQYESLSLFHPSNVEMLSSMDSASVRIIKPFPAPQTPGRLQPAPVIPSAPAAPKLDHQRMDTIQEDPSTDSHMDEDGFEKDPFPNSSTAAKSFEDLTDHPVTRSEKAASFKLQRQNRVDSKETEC
KLK7 zymogen act – activators of human kallikrein-7 zymogen; purified proKLK7, EDANS-DABCYL substrate fluorescence; 100% is mature enzyme control, 0% vehicle; activation, % at 7 µM; hit rate 0.9% among 370,000;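 active = activation above the mean of all tested compounds plus 3 SD, computed per campaign excluding outliers beyond control limits, cut at about 13% in these data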
AHR activator – activates the human aryl hydrocarbon receptor. P35869. AHR-responsive luciferase reporter cells, luminescence. activation, % at 5 µM. hit rate 2.5% among 320,000. AID 2796; in the data active = activation above about 47%
Of the large screens only hits and unclear results are named; the others gave an inactive call.

CCN(C[C@H]1[C@@H](c2ccc(C3=CCCC3)cc2)[C@H](CO)N1Cc1ccccn1)S(=O)(=O)c1ccccc1[N+](=O)[O-]	none (no result: NR3A LBD binder, AHR activator)
O=C(Nc1nnc(C2CC2)s1)c1cc([N+](=O)[O-])ccc1N1CCCCC1	AHR activator 49
COc1cc(NC(=O)CSc2nnnn2Cc2ccc3c(c2)OCO3)cc(OC)c1	AHR activator 71
O=C(N/N=C/c1ccncc1)c1cccc(NC(=O)c2ccc(Cl)cc2)c1	NR3A LBD binder 26
Cc1c(C#N)c(N)nc(Cl)c1C#N	none
O=C(C1CCCN(S(=O)(=O)c2ccc(F)cc2)C1)N1CCOCC1 (configuration not stated)	NR3A LBD binder 26 (no result: AHR activator)
COc1cc(OC)cc(-c2nnc(NC(=O)CCS(=O)(=O)c3ccc(C)cc3)o2)c1	AHR activator 65
CC(C)(C)c1ccc(OCCC(=O)OCC(=O)NC2CCCCC2)cc1	none
CCOc1cc(C(=O)Nc2cccnc2)cc(OCC)c1OCC	AHR activator 72.7
N#Cc1c(NC(=O)c2ccc(Cn3cc(Br)cn3)o2)sc2c1CCCCCC2	AHR activator 70
C[C@@H]1CNC(=O)c2c(C(=O)N[C@H](C)c3ccccc3)ncn21	none (no result: NR3A LBD binder, AHR activator)
CCCCOCCCNC(=O)C[C@H]1C[C@@]2(C(=O)OC)C(=C[C@H](C(C)C)O[C@@H]2C2CC2)N(Cc2cccc3ccccc23)C1=O	none (no result: NR3A LBD binder, AHR activator)
O=S(=O)(c1cccc(C(F)(F)F)c1)c1ccc(O)cn1	NR3A LBD binder 11
COC[C@H]1CCCN1c1ccc2c(c1)OCCCN(C1CC1)S2(=O)=O	none (no result: NR3A LBD binder, AHR activator)
O=C(Nc1ccc(NC(=O)c2ccco2)nc1)c1ccco1	none
Cc1ccc(NC(=O)CSc2nnc3c(n2)[nH]c2ccccc23)cc1	none
CC(/C=C/c1ccc2c(c1)OCO2)=N/NC(=O)CNc1ccc(C)cc1	AHR activator 97
COc1ccc(NC(=O)CSc2nnnn2-c2ccc(F)cc2)cc1	NR3A LBD binder 14
Cc1cc(=O)oc2c1c(C)nn2-c1ccc(Br)cc1	AHR activator 67.1
Cc1cccc(C(=O)NCC(=O)NNC(=O)c2ccccc2O)c1	NR3A LBD binder 14.1
CCOc1ccc(NC(=O)CCn2c(=O)[nH]c3ccsc3c2=O)cc1	NR3A LBD binder 19
Cc1ccccc1CN1[C@@H](C)[C@H](c2ccccc2)Oc2cccc(N3CCCC3)c2S1(=O)=O	none (no result: NR3A LBD binder, AHR activator)
Cc1ccc2nc(SC(C)C(=O)N3CCOCC3)[nH]c2c1 (configuration not stated)	AHR activator 50
COC(=O)N1CCCCC1c1cc(C(=O)NCc2ccc(Cl)c(Cl)c2)no1 (configuration not stated)	none (no result: NR3A LBD binder, AHR activator)
CC(/C=C/c1ccco1)=N\NC(=O)c1cccnc1	none
Cc1ccc(C(=O)N2CCC[C@@H]2C(=O)N2CCC[C@H]2C(=O)NCc2ccccc2)cc1	none (no result: NR3A LBD binder, AHR activator)
CCc1c(O)nc(SCC(=O)Nc2ccccc2OC)n(-c2ccccc2C)c1=O	none
CCOC(=O)c1c(C)[nH]c(C(=O)OCc2ccc(C)cc2)c1C	AHR activator 48.6
Cc1cc(C)n(C(=O)CNC(=O)c2ccc(Cl)cc2Cl)n1	none
Clc1ccc(-n2ncc3c(NCc4cccs4)ncnc32)cc1	none
COc1cc(C2Nc3cc(C)c(C)cc3NC3=C2C(=O)CC(C)(C)C3)ccc1OC(C)=O (configuration not stated)	AHR activator 61.0
COc1ccc(NC(=O)CN(C)C(=O)CNC(=O)c2sc3ccccc3c2Cl)cc1	none
O=[N+]([O-])c1ccc(NN=Cc2ccc(O)cc2)nc1	NR3A LBD binder 25.7 (no result: AHR activator)
CC1(C)CC(=O)c2c(O)c(-c3ccccc3)c(=O)n(-c3ccccc3)c2C1	NR3A LBD binder 12
COc1ccc(CSC2=C(C#N)C(=O)NC3(CCCCC3)S2)cc1	none (no result: NR3A LBD binder, AHR activator)
O=C(Nc1ccc(Cl)cc1)Nc1ccccn1	AHR activator 50
CCOC(=O)N1CCC(NC(=O)CS(=O)(=O)Cc2nc(-c3cccc(OC)c3)oc2C)CC1	none
CCCNC(=O)C1(C)CCN(C(=O)c2ccc3snnc3c2)C1 (configuration not stated)	none (no result: NR3A LBD binder, AHR activator)
CCOC(=O)c1[nH]c2ccccc2c1NC(=O)NC(C)C	none
Cc1nc(Nc2ccccc2)c2oc3ccc(Cl)cc3c2n1	NR3A LBD binder 16, AHR activator 51
CCOc1ccc(CCNC(=O)C2CCCN(c3nnc(-n4cccc4)s3)C2)cc1OCC (configuration not stated)	NR3A LBD binder 39
C#CCNC(=O)C[C@@H]1C[C@@]2(C(=O)OC)CC(C)(C)CC=C2N(CCCCCCCC)C1=O	none (no result: NR3A LBD binder, AHR activator)
O=c1oc2ccccc2c(Nc2ccc3ccccc3c2)c1[N+](=O)[O-]	AHR activator 65 (no result: rCAG binder, ADAM10 inh, ADAM17 inh, KLK7 zymogen act)
Cc1ccc(-n2c(SCC(=O)N/N=C/c3c(C)nn(-c4ccccc4)c3C)nc3ccccc3c2=O)cc1	none
CCN(CC)C(=O)C1CCCN(C(=O)Nc2ccc3nsnc3c2)C1 (configuration not stated)	KLK7 zymogen act 19
Oc1ccc(Cl)cc1-c1cc(-c2ccco2)[nH]n1	NR3A LBD binder 11, AHR activator 47
Cc1ccc(S(=O)(=O)Nc2nc3ccccc3nc2NCc2ccco2)cc1	none
COC(=O)[C@]12C[C@H](CC(=O)NCCC(C)C)C(=O)N(Cc3ccco3)C1=C[C@H](C1CCCC1)O[C@@H]2C	none (no result: NR3A LBD binder, AHR activator)
CC(C)CN1C(=O)C[C@]2(C(=O)N(C)c3ccc(NS(=O)(=O)C4CC4)cc32)C1c1ccccc1 (some centres not stated)	none (no result: NR3A LBD binder, AHR activator)
CN1CCc2nc(SCC(=O)Nc3ccc(F)cc3)c(C#N)cc2C1	AHR activator 67 (no result: rCAG binder, ADAM10 inh, NR3A LBD binder, ADAM17 inh, KLK7 zymogen act)
S=c1nc(-c2ccccc2)[nH]c2ccc(Br)cc12	AHR activator 53
COc1cc([N+](=O)[O-])cc(/C=N/NC(=O)c2ccc(C)nc2)c1O	none
COC(=O)N1Cc2ccnnc2CC1c1ccccc1-c1ccc(OC)cc1 (configuration not stated)	none (no result: NR3A LBD binder, AHR activator)
C[C@@H](NC(=O)c1[nH]cnc1C(=O)Nc1ccccc1)c1ccccc1	none
